# Screening data (PubChem)
# This is one part of a sample in which hits are shown more often than they occur.
# RECQ1 inh: RECQ1 (human) helicase inhibition; 0.54% of 240,000 active; Potency, µM (highest dose often 57.3 µM), for inactives: at the top dose activity, negative = inhibition, most hits filed as inhibitors; P46063; AID 2549; RECQ1 DNA unwinding, red fluorescence kinetic read;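 also: plate controls were vehicle for no effect and no enzyme for full effect; nearly all actives have a fitted effect of over 30% in size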
#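 RECQ1T1 50 nM; forked duplex (20 bp + 30-nt ss tails) 200 nM, ATP 2 mM final; pH 8.0, 2 mM MgCl2, 2.5 ug/ml poly(dI-dC); 15 min compound preincubation; discontinuous kinetic read over 2 h at RT.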
# PKM2 act: activators of human pyruvate kinase M2; purified PKM2, Kinase-Glo ATP luminescence, activation; response scale: 0% is enzyme alone, no compound; Potency, µM (doses to about 57.5 µM), without a hit: top-dose activation, actives largely listed as activators; P14618; 0.34% of 260,000 active; also: nearly all actives have a fitted effect of over 55% in size
#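 ATP formation by purified human PK-M2, quantified via coupled luciferase luminescence after 1 h at room temperature with 0.1 mM ADP and 0.5 mM PEP final.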
# BLM inh: Bloom syndrome helicase (human) inhibition; P54132; recombinant BLM DNA unwinding, fluorescence dequenching; Potency, µM (titrated, usually from 56.1 µM), without a hit: top-dose activity change, negative = inhibition, hits mostly inhibitors; 0.2% of 350,000 active;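 also: plate controls were vehicle for no effect and no enzyme for full effect; nearly all actives have a fitted effect of over 35% in size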
# APE1 inh: APE1 (human) endonuclease inhibition. recombinant APE1, TAMRA/BHQ-2 abasic DNA cleavage fluorescence. Potency, µM (titrated, usually from 65.8 µM), without a hit: at the top dose activity change, negative = inhibition, most hits filed as inhibitors. AID 2517. 0.35% of 350,000 active. P27695;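 also: plate controls were vehicle for no effect and reference inhibitor for full effect; nearly all actives have a fitted effect of over 55% in size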
# Target sequence (P27695 whole entry, looked up): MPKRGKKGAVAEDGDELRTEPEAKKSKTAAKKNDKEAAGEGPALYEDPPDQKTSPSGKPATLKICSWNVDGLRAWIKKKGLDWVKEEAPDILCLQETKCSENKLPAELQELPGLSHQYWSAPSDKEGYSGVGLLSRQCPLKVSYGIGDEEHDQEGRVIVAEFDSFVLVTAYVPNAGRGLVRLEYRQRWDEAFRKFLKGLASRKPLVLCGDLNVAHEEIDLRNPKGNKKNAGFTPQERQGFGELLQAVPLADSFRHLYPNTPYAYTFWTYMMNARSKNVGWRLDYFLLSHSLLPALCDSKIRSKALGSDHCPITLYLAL
#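 Substrate: short duplex with […] THF abasic site, 5'-TAMRA and 3'-BHQ-2, 50 nM final. APE1 at 0.75 nM, preincubated 15 min RT with compound. Fluorescence increase from first to third read measured activity.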
# KDM4E inh: JMJD2E (human) inhibition; B2RXH2; JMJD2E catalytic domain, FDH-coupled NADH fluorescence (FDH is formaldehyde dehydrogenase); Potency, µM (doses to about 57.1 µM), inactives show at the top dose activity change, negative = inhibition, usual class: inhibitors; 1.6% of 230,000 active; active = well fitted inhibition curve with a large enough effect, not every such curve was filed as active; inconclusive = small, poorly fitted or top-dose-only effect, or another doubt; inactive = no such curve, though single readings can be large or run the other way;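 also: 0% = wells with enzyme and -100% = buffer wells without enzyme; nearly all actives have a fitted effect of over 50% in size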
# Active calls of the source: *; i = inactive; ? = inconclusive; / = no result given; [ ] = remark or other dose. Unless noted, calls follow the shape of the dose curve; as a rule, active = well fitted curve in the direction sought with a large enough effect; inconclusive = small, poorly fitted or top-dose-only effect, or another doubt; inactive = no such curve, though single readings can be large; an effect the other way counts as inactive or inconclusive. Unless noted, % is scaled to controls: 0 for no effect and ±100 for the full control effect; potency is read from the fitted curve at half-maximal effect.
SMILES,RECQ1 inh,PKM2 act,BLM inh,APE1 inh,KDM4E inh
CCN(CCN(C)C)C(=O)c1ccc2c(c1NCCO)C(=O)c1ccccc1C2=O,2%,-36%,18µM*,8%,?
CCN(/N=C/c1cccs1)c1cc(=O)n(C)c(=O)[nH]1,4%,22µM*,-1%,4%,?
O=C(NCc1ccc2c(c1)OCO2)c1ccc(S(=O)(=O)N2CCCCC2)cc1,-5%,0%,0%,?,-1%
C=CCN1C(=O)/C(=C\C=C2\N(C)c3ccccc3C2(C)C)SC1=S,1.4µM*,6%,?,3%,-3%
C=C[C@]1(C)C=C2CC[C@H]3[C@@](C)(CCC[C@@]3(C)C(=O)O)[C@@H]2CC1,/,/,/,-11%,/
c1coc(-c2nc(-c3ccco3)c(-c3ccco3)nc2-c2ccco2)c1,4µM*,?,14µM*,1.4µM*,?
Cc1nc(CC(=O)c2ccc(O)cc2O)cs1,-13%,5%,2%,2%,-2%
COC/C=C/C1=CC2=CC(=O)C(C)(OC(=O)c3cnc4ccccc4n3)C(=O)C2=CN1Cc1ccc2c(c1)OCO2 (stereo not drawn),-9%[11.5 µM],3%[11.5 µM],-20%[12.4 µM],-3%[12.4 µM],-22%[11.4 µM]
Clc1nssc1=Nc1ccccc1,-15%,13%,-12%,8%,10µM*
O=[N+]([O-])c1cc(Cc2ccccc2)cc(C=Nc2ccc(N3CCOCC3)cc2)c1O,-7%,-17%,-6%,-6%,16µM*
Cc1c2oc3c(C)ccc(C(=O)NC4C(=O)NC(C(C)C)C(=O)N5CCCC5C(=O)N(C)CC(=O)N(C)C(C(C)C)C(=O)OC4C)c3nc-2c(C(=O)NC2C(=O)NC(C(C)C)C(=O)N3CCCC3C(=O)N(C)CC(=O)N(C)C(C(C)C)C(=O)OC2C)c(N)c1=O (stereo not drawn),3.2µM*,/,/,13µM*,/
CC(C)c1onc(C(=O)Nc2sc3c(c2C#N)CCC3)c1[N+](=O)[O-],40µM*,-7%,-15%,?,-9%
COCc1cc(C)nc(SCC(=O)c2ccc(O)c(O)c2)c1C#N,25µM*,11%,-4%,3%,28µM*
CN(C)c1oc(-c2cccc3ccccc23)nc1C#N,/,/,/,52%,/
CCOC(=O)c1c(-c2cccs2)csc1NC(=O)CSc1ncn[nH]1,-2%,28µM*,-8%,-6%,-15%
Cc1ccc(NC(=O)CSc2ncn(-c3ccccc3)n2)cc1C,-3%,9%,3%,12%,5%
COc1ccc(C2=Nn3c(nnc3-c3ccccc3OC)SC2)cc1O[C@H]1CCOC1,/,/,/,2%,/
O=C(NCc1ccco1)c1cccn2c(=O)c3cc4ccccc4cc3nc12,?,6%,20µM*,?,-30%
CCCCOCCOCCSC#N,-14%,/,/,5%,/
Cn1c(=O)c(C(=O)COC(=O)c2cc(-c3ccco3)nc3ccccc23)c(N)n(CC2CC2)c1=O,32µM*,?,?,?,?
C=CCN1C(=O)/C(=C2/C(=O)N(CC(=O)O)c3ccccc32)S/C1=N/c1nccs1,16µM*,0%,-9%,13µM*,-1%
Cc1cccc(N2C(=O)C(Cl)=C(N3CCOCC3)C2=O)c1,-3%,?,10%,16%,-1%
Clc1ccccc1-c1ccc2ncnc(NCCN3CCOCC3)c2c1,i,/,-6%,2%,/
CC[n+]1c(/C=C2/C=C(C)CC(C)C2)sc2ccccc21 (stereo not drawn),-3%,0%,-8%,15%,22µM*
Cc1cc(/C=N/Nc2nc(N3CCOCC3)nc(N3CCOCC3)n2)c(C)n1-c1ccccc1,-11%,1%,-7%,6%,35µM*
SMILES,RECQ1 inh,PKM2 act,BLM inh,APE1 inh,KDM4E inh
CC(=O)OCC1=C[C@H]2[C@@H]3C(C)(C)[C@]3(OC(C)=O)C[C@@H](C)[C@]2(O)[C@@H]2C=C(C)C(=O)[C@@]2(O)C1,4%,/,0%,14%,/
O=C(NCCCN1CCOCC1)C(=O)N/N=C/c1ccccc1Cl,-1%,-17%,-2%,-5%,1%
Oc1ccc2ccccc2c1CN1CCCC1,-16%,-2%,-3%,-1%,32µM*
COc1cc(CNc2ccc(N3CCCC3)cc2)ccc1OCc1ccccc1,-1%,-1%,-11%,-3%,6.3µM*
CC(C)(C)[C@@H]1C=C(C(=O)O)O[C@H](OCc2ccc(CO)cc2)C1,-8%,6%,0%,-1%,-4%
Cc1ccccc1C,-11%,/,/,-3%,/
